Measurements reported in PubChem BioAssay (Tox21).
Results filed as inconclusive are left out. Active and inactive are the calls of the source. Calls follow the shape of the dose curve; as a rule, active = well fitted curve in the direction sought with a large enough effect in the repeat runs; inconclusive = weak or mixed curves; inactive = no such curve, though single readings can be large; an effect the other way counts as inactive or inconclusive.

What was measured:
[1] = A CellTox Green Cytotoxicity Assay to monitor cytotoxicity in HEK293 cells - 24 hour (AID 1224875); also: nearly all actives have a fitted effect of over 45% in size; also: potency is read from the fitted curve at half-maximal effect
Summary of the method: (§1)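 Fluorescence from a DNA-binding dye excluded by viable cells was measured repeatedly in the same HEK293 wells (600 cells/well) during continuous compound exposure at 37 C. Each assay gives one read point: 0, 8, 16, 24, 32 or 40 h.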

[2] = A CellTox Green Cytotoxicity Assay to monitor cytotoxicity in HepG2 cells - 16 hour (AID 1224876); also: nearly all actives have a fitted effect of over 45% in size; also: potency is read from the fitted curve at half-maximal effect
Summary of the method: (§2)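 Real-time cytotoxicity: fluorescence of a cell-impermeant cyanine dye binding DNA of dead HepG2 cells, measured repeatedly (0–40 h) during compound exposure at 37 C. Cells seeded 600/well with reagent, dosed after 5 h.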

[3] = qHTS RealTime-Glo MT Cell Viability Assay in HepG2 cells - 32 hour (AID 1224877); also: nearly all actives have a fitted effect of over 55% in size
Summary of the method: (§3)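 HepG2 suspension premixed with RealTime-Glo reagents is plated at 600 cells per well and left 5 h at 37 C/5% CO2. Compounds in DMSO then go in, and bioluminescence reflecting viable cell number is recorded over 40 h.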

[4] = A CellTox Green Cytotoxicity Assay to monitor cytotoxicity in HepG2 cells - 24 hour (AID 1224878); also: nearly all actives have a fitted effect of over 45% in size; also: potency is read from the fitted curve at half-maximal effect
Summary of the method: as §2

[5] = A CellTox Green Cytotoxicity Assay to monitor cytotoxicity in HepG2 cells - 40 hour (AID 1224879); also: nearly all actives have a fitted effect of over 40% in size; also: potency is read from the fitted curve at half-maximal effect
Summary of the method: as §2

[6] = qHTS RealTime-Glo MT Cell Viability Assay in HEK293 cells - 0 hour (AID 1224880); also: top concentration of the series differs between compounds; nearly all actives have a fitted effect of over 45% in size
Summary of the method: (§4)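 Luminescence, which tracks viable cell number through reduction of the prosubstrate to a NanoLuc substrate, was read over continuous 37 C culture. Cells (600/well) were premixed with reagent and rested 5 h before 23 nL of compound in DMSO was pinned.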

[7] = A CellTox Green Cytotoxicity Assay to monitor cytotoxicity in HEK293 cells - 32 hour (AID 1224881); also: nearly all actives have a fitted effect of over 40% in size; also: potency is read from the fitted curve at half-maximal effect
Summary of the method: as §1

[8] = A CellTox Green Cytotoxicity Assay to monitor cytotoxicity in HepG2 cells - 0 hour (AID 1224882); also: nearly all actives have a fitted effect of over 35% in size
Summary of the method: as §2

[9] = qHTS RealTime-Glo MT Cell Viability Assay in HepG2 cells - 16 hour (AID 1224885); also: nearly all actives have a fitted effect of over 50% in size
Summary of the method: as §3

[10] = qHTS RealTime-Glo MT Cell Viability Assay in HEK293 cells - 8 hour (AID 1224887); also: nearly all actives have a fitted effect of over 50% in size; also: potency is read from the fitted curve at half-maximal effect
Summary of the method: as §4

[11] = A CellTox Green Cytotoxicity Assay to monitor cytotoxicity in HEK293 cells - 16 hour (AID 1224888); also: nearly all actives have a fitted effect of over 35% in size; also: potency is read from the fitted curve at half-maximal effect
Summary of the method: as §1

[12] = qHTS RealTime-Glo MT Cell Viability Assay in HepG2 cells - 0 hour (AID 1224889); also: nearly all actives have a fitted effect of over 50% in size
Summary of the method: as §3

[13] = qHTS assay to identify small molecule antagonists of the estrogen receptor alpha (ER-alpha) signaling pathway using the BG1 cell line in the presence of 0.1 nM 17-beta-estradiol - cell viability counter screen (AID 1259241); also: nearly all actives have a fitted effect of over 40% in size; also: potency is read from the fitted curve at half-maximal effect
Summary of the method: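 In this screen, hormone-deprived VM7Luc4E2 cells were seeded at 4,000 per well, dosed with compound and 0.1 nM estradiol final, and incubated 22 hr at 37C and 5% CO2; fluorogenic live-cell protease signal reported viability.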

[14] = qHTS assay to identify small molecule antagonists of the androgen receptor (AR) signaling pathway using the MDA cell line in the presence of 0.5 nM R1881 - cell viability counter screen (AID 1259242); also: nearly all actives have a fitted effect of over 45% in size; also: potency is read from the fitted curve at half-maximal effect
Summary of the method: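 Live-cell protease activity was measured by CellTiter-Fluor fluorescence after 30 min. Before that, MDA-kb2 MMTV-luciferase cells had 16 hr at 37C without CO2, exposed to test compounds and 0.5 nM R1881 final.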

[15] = A CellTox Green Cytotoxicity Assay to monitor cytotoxicity in HEK293 cells - 8 hour (AID 1224884); also: nearly all actives have a fitted effect of over 35% in size; also: potency is read from the fitted curve at half-maximal effect
Summary of the method: as §1

[16] = A CellTox Green Cytotoxicity Assay to monitor cytotoxicity in HepG2 cells - 8 hour (AID 1224890); also: nearly all actives have a fitted effect of over 45% in size
Summary of the method: as §2

[17] = qHTS RealTime-Glo MT Cell Viability Assay in HEK293 cells - 40 hour (AID 1224874); conditions: RealTime-Glo luminescence; max response: hits give low values; also: potency is read from the fitted curve at half-maximal effect; nearly all actives have a fitted effect of over 50% in size
Summary of the method: as §4

[18] = qHTS RealTime-Glo MT Cell Viability Assay in HEK293 cells - 24 hour (AID 1224886)
Summary of the method: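 Reads taken at 0, 8, 16, 24, 32 and 40 h from the same wells. HEK293 cells (600/well) carried RealTime-Glo reagents from seeding, with compound added after a 5 h settle at 37 C.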

[19] = biological target: Androgen receptor (Homo sapiens) (UniProt P10275); experiment: qHTS assay to identify small molecule antagonists of the androgen receptor (AR) signaling pathway using the MDA cell line in the presence of 0.5 nM R1881 (AID 1259243)
Summary of the method: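 Luminescent reporter readout (ONE-Glo, 30 min, room temperature) after 16 hr co-treatment of MDA-kb2 cells with test compounds and 0.5 nM R1881 final, at 37C without CO2. The MMTV-driven luciferase responds to both AR and GR.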

[20] = A CellTox Green Cytotoxicity Assay to monitor cytotoxicity in HepG2 cells - 32 hour (AID 1224883); also: nearly all actives have a fitted effect of over 50% in size; also: potency is read from the fitted curve at half-maximal effect
Summary of the method: as §2

Measured: Potency

Sequence of Androgen receptor (Homo sapiens) (P10275 whole entry, looked up): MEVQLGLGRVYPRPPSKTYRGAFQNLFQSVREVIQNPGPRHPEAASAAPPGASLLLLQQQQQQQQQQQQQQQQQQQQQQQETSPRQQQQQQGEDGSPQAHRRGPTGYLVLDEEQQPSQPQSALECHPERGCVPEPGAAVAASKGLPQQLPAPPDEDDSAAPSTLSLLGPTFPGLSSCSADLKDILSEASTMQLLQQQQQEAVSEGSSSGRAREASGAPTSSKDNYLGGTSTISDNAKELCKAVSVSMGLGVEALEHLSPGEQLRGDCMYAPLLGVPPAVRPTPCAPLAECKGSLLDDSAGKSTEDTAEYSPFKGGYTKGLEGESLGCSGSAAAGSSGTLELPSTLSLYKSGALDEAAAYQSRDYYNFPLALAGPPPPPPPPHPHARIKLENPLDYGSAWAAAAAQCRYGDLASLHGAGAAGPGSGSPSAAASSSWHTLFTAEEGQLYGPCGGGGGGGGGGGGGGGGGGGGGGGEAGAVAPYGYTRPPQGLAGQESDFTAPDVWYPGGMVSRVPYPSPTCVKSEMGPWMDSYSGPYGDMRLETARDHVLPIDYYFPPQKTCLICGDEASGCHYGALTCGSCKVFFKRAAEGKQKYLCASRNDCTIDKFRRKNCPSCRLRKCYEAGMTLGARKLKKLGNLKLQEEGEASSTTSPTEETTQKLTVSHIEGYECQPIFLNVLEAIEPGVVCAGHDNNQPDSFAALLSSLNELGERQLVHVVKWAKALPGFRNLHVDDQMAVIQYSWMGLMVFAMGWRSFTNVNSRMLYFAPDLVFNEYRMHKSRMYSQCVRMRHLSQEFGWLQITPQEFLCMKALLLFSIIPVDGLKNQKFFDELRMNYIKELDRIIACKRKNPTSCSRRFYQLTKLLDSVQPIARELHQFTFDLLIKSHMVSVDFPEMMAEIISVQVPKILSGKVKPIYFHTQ

CCCCCc1ccc(O)cc1
inactive: [3] | [6] | [8] | [9] | [12] | [13] | [14]
active: [1] 38.9 µM | [2] 49 µM | [4] 49 µM | [5] 43.6 µM | [7] 34.7 µM | [10] 21.9 µM | [11] 38.9 µM

COc1ccc(OC)c(N=Nc2c(O)ccc3ccccc23)c1
active: [13] 9.69 µM | [14] 24.3 µM
not listed: [5] | [9] | [10] | [17] | [18] | [19] | [20]
inactive: all other assays above

CCCCCCCCCCCCCCCCCCNC(=O)OC1CCN(C(=O)OC[C@H](COC(=O)N(Cc2cccc[n+]2CC)C(=O)c2ccccc2OC)OC)CC1
active: [17] 9.52 µM | [15] 26.8 µM | [18] 10.7 µM | [10] 21.3 µM | [19] 23.7 µM
inactive: [6] | [8] | [12] | [13]

O=C(CCN1CCC(c2ccccc2)C1)c1ccc2c(c1)OCCO2 (stereo not drawn)
inactive: [1] | [6] | [8] | [15] | [10] | [11] | [12] | [16] | [13]
active: [5] 26.8 µM | [20] 26.8 µM

CC(=O)N(C)C
inactive: [6]

CCN(CC)c1ccc(C=O)cc1
not listed: [6] | [10] | [17] | [18] | [19]
inactive: all other assays above

O=C1c2ccccc2C(=O)c2c(Cl)cccc21
not listed: [2] | [10] | [17] | [18] | [19]
inactive: all other assays above

O=C(N[C@H](CO)[C@H](O)c1ccc([N+](=O)[O-])cc1)C(Cl)Cl
not listed: [6] | [10] | [17] | [18] | [19]
inactive: all other assays above
